Bioassay records (PubChem BioAssay)
In the library only some 2.5% were active in any assay of this set; here they are far more common.
MEKK3 PB1 HTS: raises or lowers MEK5 binding to the human MEKK3 PB1 domain | AID 1529 | Q99759 | bead-based flow cytometry, Alexa488-MEK5 binding to MEKK3; actives lie on both sides; 0 = blocked by unlabeled MEK5, 100 = vehicle | binding response (% of control), % at 10 µM | hit rate 1.4% among 290,000;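 active = binding response more than 3 SD above or below the average of its plate-row segment, actives on both sides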;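 note: Alexa488 bead fluorescence after subtracting the streptavidin-only scavenger bead signal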
MEKK2 mut-MEK5: signal of MEK5 binding to mutant human MEKK2 PB1 domain; hit rate 0.35% among 290,000; percent response, % at 10 µM; bead flow cytometry, Alexa488-MEK5 binding to MEKK2 mutant; in the data active = percent response above about 24%, passing the limit was not always enough
MEKK2wt PB1 HTS: raises or lowers MEK5 binding to wildtype human MEKK2 PB1 domain; bead flow cytometry, Alexa488-MEK5 binding to MEKK2 WT; actives lie on both sides; Q9Y2U5; hit rate 1.1% among 290,000; AID 1531; binding response (% of control), % at 10 µM; in the data active = binding response below about 67% or above about 130%
GRK2 aptamer HTS: blocks RNA aptamer binding to human GRK2; bead flow cytometry, FAM-aptamer displacement from GRK2; P25098; hit rate 0.59% among 330,000; inhibition of aptamer binding, % at 10 µM;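 active = inhibition of aptamer binding above 40%, roughly 3 SD of noise, on plates passing a quality check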;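 note: median bead fluorescence of bound FAM aptamer so fluorescent compounds give negative values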
Target sequence (P25098 whole entry, looked up): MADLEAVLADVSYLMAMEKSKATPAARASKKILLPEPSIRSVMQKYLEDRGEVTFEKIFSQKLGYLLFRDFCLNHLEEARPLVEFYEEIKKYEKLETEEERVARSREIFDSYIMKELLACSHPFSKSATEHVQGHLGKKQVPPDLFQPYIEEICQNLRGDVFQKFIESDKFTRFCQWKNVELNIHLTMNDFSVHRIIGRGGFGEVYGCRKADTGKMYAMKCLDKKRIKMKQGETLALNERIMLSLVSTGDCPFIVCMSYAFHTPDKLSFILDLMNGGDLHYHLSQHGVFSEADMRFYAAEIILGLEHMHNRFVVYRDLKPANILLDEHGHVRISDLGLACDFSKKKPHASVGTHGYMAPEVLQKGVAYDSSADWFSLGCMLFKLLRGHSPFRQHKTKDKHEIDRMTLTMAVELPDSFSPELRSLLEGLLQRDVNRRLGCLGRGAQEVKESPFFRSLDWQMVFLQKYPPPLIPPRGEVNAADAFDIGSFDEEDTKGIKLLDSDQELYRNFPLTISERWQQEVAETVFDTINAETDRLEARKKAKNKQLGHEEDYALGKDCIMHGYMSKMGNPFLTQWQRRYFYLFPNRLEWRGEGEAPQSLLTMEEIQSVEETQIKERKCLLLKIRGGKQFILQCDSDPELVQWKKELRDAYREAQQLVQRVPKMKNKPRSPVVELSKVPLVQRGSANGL
MEKK2wt confirm: raises or lowers MEK5 binding to wildtype human MEKK2, retest; shares compounds with MEKK3 PB1 HTS; bead flow cytometry, Alexa488-MEK5 binding to MEKK2 WT; actives lie on both sides; binding response (% of control), % at 10 µM; hit rate 2.4% among 5,900; AID 1892; in the data active = binding response below about 16% or above about 210%; inactive = in between
MEKK2mut-MEK5: signal of MEK5 binding to mutant human MEKK2, retest | shares compounds with MEKK3 PB1 HTS | bead flow cytometry, Alexa488-MEK5 binding to MEKK2 mutant | percent response, % at 10 µM | hit rate 2% among 5,900 | AID 1893; in the data active = percent response mostly above about 71%, no sharp cut-off; inactive = mostly below about 38%;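 note: higher means compound restores mutant binding toward wildtype level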
MEKK3 confirm: MEKK3-MEK5 PB1 inhibition, single concentration confirmation | shares compounds with MEKK3 PB1 HTS | bead flow cytometry, Alexa488-MEK5 binding to MEKK3; hits give low values | binding response (% of control), % at 10 µM | hit rate 1.8% among 5,900 | AID 1894;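 active = binding response below 72% of control, or above a set upper limit, though filed actives all read lower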;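 note: lower values mean stronger disruption of MEK5 binding to MEKK3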
Numbers stand for hits; [ ] = another dose, or the depositor's remark.

`COc1ccc(CNCCCSc2ncccn2)cc1OC` gave MEKK3 PB1 HTS inactive, MEKK2 mut-MEK5 30, MEKK2wt PB1 HTS inactive, GRK2 aptamer HTS inactive, MEKK2wt confirm inactive, MEKK2mut-MEK5 inactive and MEKK3 confirm inactive.
Screening COc1ccccc1C(=O)C1CCCN(C(=O)c2cccnc2SC)C1 (stereo not drawn) returned MEKK3 PB1 HTS 128.0, MEKK2 mut-MEK5 541.0, MEKK2wt PB1 HTS 632.0, GRK2 aptamer HTS inactive, MEKK2wt confirm inactive, MEKK2mut-MEK5 inactive and MEKK3 confirm inactive.
For Cc1ccccc1C(=O)Nc1nc2c(C)csc2c(=O)s1 the results were MEKK3 PB1 HTS 128, MEKK2 mut-MEK5 inactive, MEKK2wt PB1 HTS inactive, MEKK2wt confirm inactive, MEKK2mut-MEK5 inactive and MEKK3 confirm inactive.
CC12CC3(C)CC(C)(C1)CC(C(=O)NC(=S)NC(C)(C)C)(C2)C3 was read as MEKK3 PB1 HTS inactive, MEKK2 mut-MEK5 inactive, MEKK2wt PB1 HTS inactive and GRK2 aptamer HTS inactive.
For COc1ccc(Cl)cc1NC(=O)CN1C(=O)CCS(=O)(=O)c2ccccc21 the results were MEKK3 PB1 HTS inactive, MEKK2 mut-MEK5 inactive and MEKK2wt PB1 HTS inactive.
`COc1ccc(C[C@H]2CN3C(=NC[C@@H]3C(C)C)N2CCNC(=O)c2ccc(C)c(Br)c2)cc1` gave MEKK3 PB1 HTS inactive, MEKK2 mut-MEK5 inactive, MEKK2wt PB1 HTS 154, GRK2 aptamer HTS inactive, MEKK2wt confirm inactive, MEKK2mut-MEK5 inactive and MEKK3 confirm inactive.
For CC(C)(C)c1n[nH]c(=S)n(/N=C/c2cccs2)c1=O the results were MEKK3 PB1 HTS 147, MEKK2 mut-MEK5 inactive, MEKK2wt PB1 HTS inactive, GRK2 aptamer HTS inactive, MEKK2wt confirm inactive, MEKK2mut-MEK5 inactive and MEKK3 confirm inactive.
For COC(=O)C(O)(CC(=O)Nc1ccc(Cl)cc1F)C(F)(F)F (stereo not drawn) the results were MEKK3 PB1 HTS inactive, MEKK2 mut-MEK5 inactive, MEKK2wt PB1 HTS inactive and GRK2 aptamer HTS inactive.
`CCOc1ccc2nc(N(CCN(C)C)C(=O)c3ccc4c(c3)CCCC4)sc2c1` gave MEKK3 PB1 HTS inactive, MEKK2 mut-MEK5 25, MEKK2wt PB1 HTS 152, GRK2 aptamer HTS inactive, MEKK2wt confirm inactive, MEKK2mut-MEK5 inactive and MEKK3 confirm inactive.
Cc1cc2nnc(SCC(=O)NCc3cccs3)n2c(N)n1 was read as MEKK3 PB1 HTS inactive, MEKK2 mut-MEK5 inactive, MEKK2wt PB1 HTS inactive and GRK2 aptamer HTS inactive.
O=C(c1ccccc1)N(Cc1ccco1)C1CCS(=O)(=O)C1 (stereo not drawn) was read as MEKK3 PB1 HTS inactive, MEKK2 mut-MEK5 inactive, MEKK2wt PB1 HTS inactive and GRK2 aptamer HTS inactive.
COc1cc(/C=N/NS(=O)(=O)c2ccc(C)c([N+](=O)[O-])c2)cc([N+](=O)[O-])c1O was read as MEKK3 PB1 HTS inactive, MEKK2 mut-MEK5 inactive, MEKK2wt PB1 HTS inactive and GRK2 aptamer HTS inactive.
Screening CCOc1cnn(-c2ccccc2)c(=O)c1Cl returned MEKK3 PB1 HTS inactive, MEKK2 mut-MEK5 inactive, MEKK2wt PB1 HTS inactive and GRK2 aptamer HTS inactive.
`CCNC(=S)NNC(=O)C1CCCCC1` gave MEKK3 PB1 HTS 2.0[inhibitor], MEKK2 mut-MEK5 inactive, MEKK2wt PB1 HTS 2.0[inhibitor], GRK2 aptamer HTS inactive, MEKK2wt confirm inactive, MEKK2mut-MEK5 inactive and MEKK3 confirm inactive.
`COc1ccc(C2CC(c3cccs3)=NN2c2ccc(C=O)cc2)cc1` (stereo not drawn) gave MEKK3 PB1 HTS inactive, MEKK2 mut-MEK5 inactive, MEKK2wt PB1 HTS 63.0[inhibitor], GRK2 aptamer HTS inactive, MEKK2wt confirm inactive, MEKK2mut-MEK5 inactive and MEKK3 confirm inactive.
Nc1cc(S(=O)(=O)Nc2cc(Cl)ccc2Cl)ccc1N1CCCC1 was read as MEKK3 PB1 HTS 36.0[inhibitor], MEKK2 mut-MEK5 inactive, MEKK2wt PB1 HTS 40.0[inhibitor], GRK2 aptamer HTS inactive, MEKK2wt confirm inactive, MEKK2mut-MEK5 inactive and MEKK3 confirm inactive.
For COc1ccc(NC2CC(=O)N(c3ccc(C(=O)O)cc3)C2=O)cc1 (stereo not drawn) the results were MEKK3 PB1 HTS 130.0, MEKK2 mut-MEK5 inactive, MEKK2wt PB1 HTS inactive, GRK2 aptamer HTS inactive, MEKK2wt confirm inactive, MEKK2mut-MEK5 inactive and MEKK3 confirm inactive.
CN(C)CCn1nnc2c(=O)oc3ccccc3c21 was read as MEKK3 PB1 HTS 56[inhibitor], MEKK2 mut-MEK5 inactive, GRK2 aptamer HTS inactive, MEKK2wt confirm inactive, MEKK2mut-MEK5 inactive and MEKK3 confirm inactive.
CSc1cccc(NC(=O)C2CCN(C(=O)c3ccccc3C)CC2)c1 was read as MEKK3 PB1 HTS 151.0, MEKK2 mut-MEK5 inactive, MEKK2wt PB1 HTS inactive, GRK2 aptamer HTS inactive, MEKK2wt confirm inactive, MEKK2mut-MEK5 inactive and MEKK3 confirm inactive.
`CC(C)=CCc1c(O)cc(O)c2c(=O)c3c(CC=C(C)C)c(O)ccc3oc12` gave MEKK3 PB1 HTS inactive, MEKK2 mut-MEK5 inactive, MEKK2wt PB1 HTS 137, GRK2 aptamer HTS inactive, MEKK2wt confirm inactive, MEKK2mut-MEK5 inactive and MEKK3 confirm inactive.
Screening COc1ccc(C(=O)N/C(=C/c2cccnc2)C(=O)NCc2ccco2)cc1OC returned MEKK3 PB1 HTS inactive, MEKK2 mut-MEK5 inactive, MEKK2wt PB1 HTS inactive and GRK2 aptamer HTS inactive.
Screening C#CCOCCOCCOCCNc1nc(N2CCN(C(=O)[C@H]([C@@H](C)CC)n3cc([C@@H](N)CC(C)C)nn3)CC2)nc(N2CCN(C(=O)[C@H](CCCCN)n3cc([C@@H](N)CC(C)C)nn3)CC2)n1 returned MEKK3 PB1 HTS inactive, MEKK2 mut-MEK5 inactive, MEKK2wt PB1 HTS 151, GRK2 aptamer HTS inactive, MEKK2wt confirm inactive, MEKK2mut-MEK5 inactive and MEKK3 confirm inactive.
`COc1ccccc1NCC(O)COc1ccc(C(C)(C)C)cc1` (stereo not drawn) gave MEKK3 PB1 HTS inactive, MEKK2 mut-MEK5 inactive, MEKK2wt PB1 HTS inactive and GRK2 aptamer HTS inactive.
Screening O=C(COC(=O)c1ccc(S(=O)(=O)N2CCOCC2)cc1)NC1CCCCCCC1 returned MEKK3 PB1 HTS inactive, MEKK2 mut-MEK5 inactive, MEKK2wt PB1 HTS inactive and GRK2 aptamer HTS inactive.
`O=C(CCn1nnc2ccccc21)Nc1nnc(Cc2ccc(F)cc2)s1` gave MEKK3 PB1 HTS inactive, MEKK2 mut-MEK5 inactive, MEKK2wt PB1 HTS inactive and GRK2 aptamer HTS inactive.
For O=C(Cn1nc(-c2ccccc2)ccc1=O)NCc1ccc(F)cc1 the results were MEKK3 PB1 HTS inactive, MEKK2 mut-MEK5 inactive, MEKK2wt PB1 HTS inactive and GRK2 aptamer HTS inactive.
Screening C=CCC1NCCc2c(Br)cccc21 (stereo not drawn) returned MEKK3 PB1 HTS inactive, MEKK2 mut-MEK5 inactive, MEKK2wt PB1 HTS inactive and GRK2 aptamer HTS inactive.
For CCc1ccc2c(c1)c1nnc(NN)nc1n2CC the results were MEKK3 PB1 HTS 164.0, MEKK2 mut-MEK5 inactive, MEKK2wt PB1 HTS inactive, GRK2 aptamer HTS inactive, MEKK2wt confirm inactive, MEKK2mut-MEK5 inactive and MEKK3 confirm inactive.
Screening CCCNC(=O)NC(=O)COC(=O)c1cccc(NS(=O)(=O)c2ccc(F)c(F)c2)c1 returned MEKK3 PB1 HTS inactive, MEKK2 mut-MEK5 inactive, MEKK2wt PB1 HTS inactive and GRK2 aptamer HTS inactive.
